# Data from the supplement of paper PMC10849652.
# The full data set covers some 8,800 targets. This sample favours those with a hit. About 0.5% of all pairs of compound and target were hits. Unmarked numbers belong to inactive results.
# Experiments:
# Test in all cases: log2 fold change, soluble protein after heating vs DMSO (PISA); higher = thermal stabilisation; K562 lysate, 10 uM; active = over 0.2 and 3.5 SD of the protein, either way, in both replicates (recomputed)
# vemurafenib = compound: CCCS(=O)(=O)Nc1ccc(F)c(C(=O)c2c[nH]c3ncc(-c4ccc(Cl)cc4)cc23)c1F [vemurafenib]
# How it was run: (§1)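 K562 pellets were dounce-homogenised in PBS pH 7.4 containing 1 mM MgCl2, and the crude extract, at 1 mg/mL protein, was exposed to 10 μM compound for 30 min. Aliquots were heated for 3 min across 48°C-58°C, pooled, brought to 0.5% NP-40 at 4°C and spun at 21,000xg for 90 min, with the supernatant taken as soluble protein. TMTpro 16plex LC-MS/MS with equalised channel sums quantified that protein. Values are log-two fold changes in thermal stability relative to solvent controls, taken from duplicates.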
# [1] = compound: CCCS(=O)(=O)Nc1ccc(F)c(C(=O)c2c[nH]c3ncc(Cl)cc23)c1F
# How it was run: as §1
# barasertib = compound: CCN(CCCOc1ccc2c(Nc3cc(CC(=O)Nc4cccc(F)c4)[nH]n3)ncnc2c1)CCOP(=O)(O)O [barasertib]
# How it was run: as §1
# [2] = compound: CC[C@@H]1C(=O)N(C)c2cnc(Nc3ccc(C(=O)NC4CCN(C)CC4)cc3OC)nc2N1C1CCCC1
# How it was run: as §1
# volasertib = compound: CC[C@@H]1C(=O)N(C)c2cnc(Nc3ccc(C(=O)N[C@H]4CC[C@H](N5CCN(CC6CC6)CC5)CC4)cc3OC)nc2N1C(C)C [volasertib]
# How it was run: as §1
# [3] = compound: CCn1c(C(=O)N(C2CC2)C2CC2)cc2c3c(ncn3C)c(Nc3cc(C)n(C)n3)nc21
# How it was run: as §1
# [4] = compound: CCn1cc(-c2ccnc3[nH]c(-c4cccc(CN(C)C)c4)cc23)c(-c2ccc(NC(=O)N(C)C)cc2)n1
# How it was run: as §1
# [5] = compound: CN1CCC(CNc2ccc3ncc(-c4cccc(OC(F)(F)F)c4)n3n2)CC1
# How it was run: as §1
# saracatinib = compound: CN1CCN(CCOc2cc(OC3CCOCC3)c3c(Nc4c(Cl)ccc5c4OCO5)ncnc3c2)CC1 [saracatinib]
# How it was run: as §1
# sotrastaurin = compound: CN1CCN(c2nc(C3=C(c4c[nH]c5ccccc45)C(=O)NC3=O)c3ccccc3n2)CC1 [sotrastaurin]
# How it was run: as §1
# Chain of UniProt Q15366 (Q15366 whole entry, looked up): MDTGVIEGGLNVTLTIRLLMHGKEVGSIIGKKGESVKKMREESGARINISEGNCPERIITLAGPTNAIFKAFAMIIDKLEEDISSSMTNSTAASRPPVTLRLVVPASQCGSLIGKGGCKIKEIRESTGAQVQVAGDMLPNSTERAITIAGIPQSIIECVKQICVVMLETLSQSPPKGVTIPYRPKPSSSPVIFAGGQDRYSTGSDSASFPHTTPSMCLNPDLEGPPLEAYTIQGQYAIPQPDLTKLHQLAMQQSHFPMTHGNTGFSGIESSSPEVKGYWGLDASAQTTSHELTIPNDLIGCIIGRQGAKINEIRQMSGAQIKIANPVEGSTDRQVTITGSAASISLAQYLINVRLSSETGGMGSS
# Chain of UniProt Q5VU43 (Q5VU43 whole entry, looked up): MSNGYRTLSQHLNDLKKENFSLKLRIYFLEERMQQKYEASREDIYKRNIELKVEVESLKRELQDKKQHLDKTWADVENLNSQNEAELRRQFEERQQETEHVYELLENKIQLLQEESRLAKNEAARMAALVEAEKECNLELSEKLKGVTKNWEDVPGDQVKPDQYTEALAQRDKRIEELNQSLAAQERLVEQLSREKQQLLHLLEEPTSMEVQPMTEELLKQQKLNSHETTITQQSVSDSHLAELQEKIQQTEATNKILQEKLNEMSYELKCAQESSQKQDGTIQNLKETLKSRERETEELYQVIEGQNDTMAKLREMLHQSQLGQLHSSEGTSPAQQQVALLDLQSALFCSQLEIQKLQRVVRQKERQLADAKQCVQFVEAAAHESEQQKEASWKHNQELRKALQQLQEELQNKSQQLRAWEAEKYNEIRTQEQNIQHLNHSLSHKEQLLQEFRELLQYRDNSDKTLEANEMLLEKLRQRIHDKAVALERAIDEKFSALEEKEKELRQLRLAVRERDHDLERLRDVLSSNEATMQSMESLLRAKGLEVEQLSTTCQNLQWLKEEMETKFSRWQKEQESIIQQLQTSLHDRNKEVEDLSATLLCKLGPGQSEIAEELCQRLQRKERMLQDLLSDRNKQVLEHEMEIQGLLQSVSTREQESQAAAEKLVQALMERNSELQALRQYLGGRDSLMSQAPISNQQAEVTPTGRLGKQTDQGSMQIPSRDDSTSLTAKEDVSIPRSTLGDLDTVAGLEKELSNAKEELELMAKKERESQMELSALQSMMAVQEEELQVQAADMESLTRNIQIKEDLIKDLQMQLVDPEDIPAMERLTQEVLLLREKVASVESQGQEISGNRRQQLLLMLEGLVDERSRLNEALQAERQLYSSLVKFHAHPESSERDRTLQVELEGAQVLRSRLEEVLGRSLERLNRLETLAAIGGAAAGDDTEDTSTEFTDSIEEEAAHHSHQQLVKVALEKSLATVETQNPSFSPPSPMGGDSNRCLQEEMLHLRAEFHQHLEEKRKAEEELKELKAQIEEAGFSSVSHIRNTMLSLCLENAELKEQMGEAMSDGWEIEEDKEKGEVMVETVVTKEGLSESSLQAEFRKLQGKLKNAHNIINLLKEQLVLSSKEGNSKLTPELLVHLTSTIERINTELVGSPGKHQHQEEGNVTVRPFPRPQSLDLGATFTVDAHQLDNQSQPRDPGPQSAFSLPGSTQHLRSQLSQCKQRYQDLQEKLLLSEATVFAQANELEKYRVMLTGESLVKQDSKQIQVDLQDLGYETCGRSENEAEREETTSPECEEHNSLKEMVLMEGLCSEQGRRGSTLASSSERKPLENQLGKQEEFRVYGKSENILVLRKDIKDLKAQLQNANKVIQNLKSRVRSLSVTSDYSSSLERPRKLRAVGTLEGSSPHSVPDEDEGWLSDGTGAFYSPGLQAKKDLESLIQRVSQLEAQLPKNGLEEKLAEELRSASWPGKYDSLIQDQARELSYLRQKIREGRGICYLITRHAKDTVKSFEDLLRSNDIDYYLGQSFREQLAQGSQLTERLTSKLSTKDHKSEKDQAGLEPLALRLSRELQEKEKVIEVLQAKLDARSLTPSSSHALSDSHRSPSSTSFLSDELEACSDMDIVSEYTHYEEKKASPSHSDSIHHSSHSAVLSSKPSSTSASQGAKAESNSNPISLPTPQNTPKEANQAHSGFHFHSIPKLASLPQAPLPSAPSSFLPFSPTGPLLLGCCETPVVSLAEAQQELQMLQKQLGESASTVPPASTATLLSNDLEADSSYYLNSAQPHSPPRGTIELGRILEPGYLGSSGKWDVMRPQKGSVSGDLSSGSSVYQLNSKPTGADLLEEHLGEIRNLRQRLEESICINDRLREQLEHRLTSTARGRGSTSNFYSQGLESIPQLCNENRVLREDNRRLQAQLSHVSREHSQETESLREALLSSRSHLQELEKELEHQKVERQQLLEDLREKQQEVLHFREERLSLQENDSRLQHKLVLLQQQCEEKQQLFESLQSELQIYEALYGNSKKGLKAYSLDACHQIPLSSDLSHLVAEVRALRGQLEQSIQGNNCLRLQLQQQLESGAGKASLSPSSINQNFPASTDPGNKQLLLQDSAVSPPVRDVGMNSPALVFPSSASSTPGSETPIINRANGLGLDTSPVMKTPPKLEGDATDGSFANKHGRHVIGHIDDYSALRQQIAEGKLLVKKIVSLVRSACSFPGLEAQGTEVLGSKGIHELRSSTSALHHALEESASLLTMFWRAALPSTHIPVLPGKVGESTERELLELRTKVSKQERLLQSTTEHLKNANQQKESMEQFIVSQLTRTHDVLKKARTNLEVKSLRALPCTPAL
# Chain of UniProt Q9UNP9 (Q9UNP9 whole entry, looked up): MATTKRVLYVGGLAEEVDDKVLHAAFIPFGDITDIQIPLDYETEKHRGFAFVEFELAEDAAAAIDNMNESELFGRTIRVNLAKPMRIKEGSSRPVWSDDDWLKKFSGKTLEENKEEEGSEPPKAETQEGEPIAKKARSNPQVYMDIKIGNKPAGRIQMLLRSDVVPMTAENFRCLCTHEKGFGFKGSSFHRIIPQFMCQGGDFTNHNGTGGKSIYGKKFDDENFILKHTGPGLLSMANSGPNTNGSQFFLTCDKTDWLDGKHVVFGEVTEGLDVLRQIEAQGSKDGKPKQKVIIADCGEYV
# Chain of UniProt O60237 (O60237 whole entry, looked up): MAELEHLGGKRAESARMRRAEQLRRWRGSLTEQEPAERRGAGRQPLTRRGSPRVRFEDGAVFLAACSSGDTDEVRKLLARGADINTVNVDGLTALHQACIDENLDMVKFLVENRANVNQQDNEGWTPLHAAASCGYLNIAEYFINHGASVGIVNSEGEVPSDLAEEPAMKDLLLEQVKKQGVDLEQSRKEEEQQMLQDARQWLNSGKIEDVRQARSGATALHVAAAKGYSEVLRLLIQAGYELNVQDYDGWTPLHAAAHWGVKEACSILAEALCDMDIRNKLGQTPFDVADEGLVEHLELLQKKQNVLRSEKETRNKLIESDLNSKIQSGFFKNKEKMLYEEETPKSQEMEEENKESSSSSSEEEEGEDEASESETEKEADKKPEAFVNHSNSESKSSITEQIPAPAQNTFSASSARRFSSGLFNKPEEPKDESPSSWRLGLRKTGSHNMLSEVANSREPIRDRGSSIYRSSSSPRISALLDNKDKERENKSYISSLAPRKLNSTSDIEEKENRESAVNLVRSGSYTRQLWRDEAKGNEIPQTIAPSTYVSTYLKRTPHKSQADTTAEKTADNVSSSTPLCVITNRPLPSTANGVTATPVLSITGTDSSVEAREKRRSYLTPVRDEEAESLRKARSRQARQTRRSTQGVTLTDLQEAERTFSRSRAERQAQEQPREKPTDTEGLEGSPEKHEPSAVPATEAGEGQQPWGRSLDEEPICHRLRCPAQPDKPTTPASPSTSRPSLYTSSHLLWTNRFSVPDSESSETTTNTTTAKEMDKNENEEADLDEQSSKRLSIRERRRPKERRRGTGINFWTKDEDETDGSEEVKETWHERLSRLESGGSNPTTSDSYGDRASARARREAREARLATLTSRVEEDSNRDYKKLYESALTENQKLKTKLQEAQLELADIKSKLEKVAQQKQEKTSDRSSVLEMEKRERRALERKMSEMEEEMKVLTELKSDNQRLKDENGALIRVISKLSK
# Chain of UniProt Q10713 (Q10713 whole entry, looked up): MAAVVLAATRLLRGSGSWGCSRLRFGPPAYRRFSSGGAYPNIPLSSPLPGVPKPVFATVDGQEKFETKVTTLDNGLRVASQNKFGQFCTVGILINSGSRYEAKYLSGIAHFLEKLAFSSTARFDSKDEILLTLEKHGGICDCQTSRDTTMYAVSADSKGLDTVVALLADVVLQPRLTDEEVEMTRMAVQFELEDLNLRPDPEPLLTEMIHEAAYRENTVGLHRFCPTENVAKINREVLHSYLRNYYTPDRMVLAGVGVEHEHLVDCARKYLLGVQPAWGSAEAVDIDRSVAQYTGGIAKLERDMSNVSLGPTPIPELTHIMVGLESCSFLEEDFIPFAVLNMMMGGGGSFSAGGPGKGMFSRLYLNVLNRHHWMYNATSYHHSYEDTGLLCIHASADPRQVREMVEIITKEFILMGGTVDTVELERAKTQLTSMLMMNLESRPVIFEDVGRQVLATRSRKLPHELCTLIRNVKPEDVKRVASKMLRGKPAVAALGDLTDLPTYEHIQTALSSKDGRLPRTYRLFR
# Chain of UniProt Q53EL6 (Q53EL6 whole entry, looked up): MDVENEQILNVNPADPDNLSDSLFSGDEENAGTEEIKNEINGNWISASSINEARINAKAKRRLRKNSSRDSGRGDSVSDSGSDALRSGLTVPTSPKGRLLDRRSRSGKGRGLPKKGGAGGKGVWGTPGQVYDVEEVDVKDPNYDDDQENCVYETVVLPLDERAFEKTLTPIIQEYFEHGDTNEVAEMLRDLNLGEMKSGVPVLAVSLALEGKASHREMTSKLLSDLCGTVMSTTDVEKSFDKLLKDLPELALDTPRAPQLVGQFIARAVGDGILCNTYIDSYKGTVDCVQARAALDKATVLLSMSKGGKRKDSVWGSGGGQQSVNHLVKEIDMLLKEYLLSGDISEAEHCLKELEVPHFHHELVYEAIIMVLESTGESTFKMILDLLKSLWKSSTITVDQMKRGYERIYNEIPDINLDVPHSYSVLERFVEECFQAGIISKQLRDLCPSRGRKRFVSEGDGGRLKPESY
Target,log2 fold change (vemurafenib),log2 fold change [1],log2 fold change (barasertib),log2 fold change [2],log2 fold change (volasertib),log2 fold change [3],log2 fold change [4],log2 fold change [5],log2 fold change (saracatinib),log2 fold change (sotrastaurin)
PCBP2 isoform 3 (UniProt Q15366),-0.059,-0.004,-0.006,-0.021,-0.003,0.057,-0.022,-0.002,-0.017,-0.006
PPIE (UniProt Q9UNP9),0.026,-0.043,-0.042,0.044,0.018,-0.003,-0.25 (active),0.143,-0.01,0.067
PRKD3 (UniProt O94806),-0.148,-0.057,0.161,-0.25,-0.06,-0.143,-0.876 (active),0.219,–,0.086
PUF60 isoform 2 (UniProt Q9UHX1),-0.126,0.101,-0.057,0.047,0.021,-0.062,1.25 (active),-0.115,–,-0.043
POLB (UniProt P06746),-0.013,0.003,-0.029,-0.013,-0.025,0.032,-0.015,-0.07,0.033,0.048
PPFIA2 (UniProt O75334),0.062,-0.018,0.054,0.01,0.02,-0.127,-0.255,0.146,-0.016,-0.05
PRIM1 (UniProt P49642),-0.036,0.022,0.031,-0.089,-0.069,0.062,-0.008,-0.029,-0.002,0.007
PFDN2 (UniProt Q9UHV9),-0.049,0,0.064,-0.022,0.029,0.082,0.471 (active),-0.049,0.009,0.039
PPT2 isoform 3 (UniProt Q9UMR5),0.007,0.012,0.028,0.01,-0.023,-0.026,0.007,0.018,-0.011,0.003
PIKFYVE (UniProt Q9Y2I7),-0.022,0.042,0.26,-0.036,-0.047,0.04,-0.056,0.038,0.054,0.038
PMPCA (UniProt Q10713),0.047,0.037,-0.014,-0.039,-0.031,-0.025,-0.017,0.233,-0.024,0.006
QKI (UniProt Q96PU8),-0.006,0.024,-0.027,0.087,-0.021,0.001,-0.196,0.107,0.047,0
PIK3R1 (UniProt P27986),0.011,-0.01,-0.005,0.172,0.016,0.023,-0.037,0.365 (active),0.025,0.056
PXMP4 (UniProt Q9Y6I8),0.343,0.114,0.04,-0.035,-0.039,0.064,-0.246,0.006,0.036,0.025
PTP4A1 (UniProt Q93096),-0.006,-0.029,-0.041,0.017,0.036,0.019,0.177,-0.05,0.001,0
PRPH isoform 2 (UniProt P41219),0.03,-0.05,-0.13,-0.102,-0.028,0.098,0.132,-0.1,0.071,0.036
PHF14 (UniProt O94880),0.079,-0.127,-0.046,0.341,0.004,-0.02,–,–,-0.047,–
PPP1R12B isoform 6 (UniProt O60237),0.08,0.036,-0.046,0.133,-0.029,-0.209,–,–,-0.047,-0.057
PHKB isoform 3 (UniProt Q93100),-0.043,-0.007,0.04,0.022,-0.034,0.009,-0.146,0.138,0.019,-0.014
POLD3 (UniProt Q15054),0.003,-0.005,0.004,-0.014,-0.045,-0.013,0.009,-0.03,0.028,-0.01
PHOSPHO2 (UniProt Q8TCD6),-0.023,-0.026,0.047,0.232,0.019,0.003,-0.084,0.001,-0.023,0.039
PRKCSH (UniProt P14314),0.01,-0.009,-0.009,0.007,0.04,0.025,0.007,-0.003,0.011,0.018
PIR (UniProt O00625),-0.023,0.098,-0.005,0.025,0.019,-0.055,0.205,-0.024,-0.006,-0.028
PHKA2 (UniProt P46019),-0.065,0.053,0.072,0.059,0.021,0.024,0.009,-0.084,0.002,-0.058
PDCD4 (UniProt Q53EL6),0.014,0.02,0.024,-0.023,-0.03,0.029,-0.029,-0.013,0.009,0.001
PDE4DIP isoform 4 (UniProt Q5VU43),0.027,0.011,0.092,0.046,0.025,0.04,-0.04,-0.005,0.034,-0.014
PRMT5 (UniProt O14744),0.006,-0.008,-0.007,0.02,-0.007,-0.009,-0.067,0.017,-0.032,0.015
PPME1 isoform 4 (UniProt Q9Y570),0.005,0.003,-0.045,-0.006,0.016,0.028,-0.015,0.008,-0.01,-0.008
